Several values for one entry are separate records, joined by “and”; a condition that tells them apart may be missing. Identical values can stand only once. For part of these data: Entries with a potency or affinity are not part of this list. Activity calls are given as the source filed them. Unless noted, no rule for the calls is given here.

Consider six compounds from PubChem BioAssay.

A short description of assay [1]: polyglutamine-triggered caspase-3 activation inhibitors, cell-based (AID 1583). Conditions: polyglutamine-induced caspase-3 activation, cell assay; stronger effect = higher value;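 tested at 10 µM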.
A short description of assay [2]: suppressors of polyQ aggregation in yeast, 75Q-TubU reporter (AID 1593). As to conditions: Yeast 75Q polyglutamine aggregation reporter.
Assay [3] in a line: rescue of polyQ-huntingtin neuronal dysfunction in worms, whole organism, C. elegans mechanosensory neurons, N-terminal huntingtin (AID 1599). Conditions: touch response, stronger effect = higher value.
Assay [4] in a line: inhibitors of mitochondrial cytochrome c release, biochemical, purified mitochondria (AID 1603).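 Also: mouse liver mitochondria challenged with calcium chloride; signal normalized to the plate average as 100%.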 As to conditions: stronger effect = lower value.
The nature of assay [5]: inhibitors of polyQ protein aggregation (AID 1604). Conditions: polyglutamine-induced protein aggregation inhibition assay; stronger effect = higher value; tested at 2.5 µM.
A short description of assay [6]: enhancers of glutamate uptake in motor neurons, MN-1 cell line (AID 1612).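 Also: tested at 1 µM final; 0% = mean of DMSO vehicle wells on each plate; positive means more glutamate uptake than control and negative means less.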 Conditions: MN-1 motor neuron cells, stronger effect = higher value.
Assay [7] is described as follows: reducers of polyQ inclusions in PC12 cells, cell-based, NGF-treated PC12, GFPQ80 (AID 1614).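 Also: lower means fewer inclusions and 0 means no inclusions at all.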 As to conditions: PC12 NGF-treated GFP-polyQ80 inclusion reduction.
A short description of assay [8]: suppressors of polyglutamine aggregation in yeast, 75Q-TubH (AID 1616). As to conditions: S. cerevisiae 75Q-TubH polyglutamine aggregation suppression; stronger effect = higher value.
Assay [9] is described as follows: liver-stage malaria parasite growth inhibition, primary screen, cell-based, HepG2, luciferase luminescence, HepG2 viability (AID 624349; in the data active = parasite load remaining mostly below about 12%, no sharp cut-off; inactive = mostly above about 10%;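 also: 100% = mean of DMSO negative control wells on the same plate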). Conditions: P. berghei liver stage in HepG2, luciferase luminescence, concentration not given here; parasite load remaining: stronger effect = lower value; viability: measured here: HepG2 viability without parasites.
The target of assay [10] is 6-phosphogluconate dehydrogenase, decarboxylating (Homo sapiens) (UniProt P52209). Nature of the assay: 6PGD enzyme inhibitors, primary screen, biochemical, human, recombinant enzyme, NADPH absorbance (AID 1159550;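 active = at least 20% inhibition of 6-phosphogluconate dehydrogenase activity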). As to conditions: recombinant 6PGD, NADPH absorbance 341 nm; at 10 µM; stronger effect = higher value.
Assay [11] can be described thus: differential killing of epithelial or mesenchymal cells, primary screen, imaging, PC-3E GFP, TEM4-18 mCherry, co-culture (AID 1345086;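 active = compounds killing one labelled cell type while sparing the other, by normalised counts and ratio limits, not self-fluorescent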;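 as to all read-outs here: cells exposed to compound for 72 h before imaging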;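 as to red/green cell ratio (normalised): normalised mesenchymal count divided by normalised epithelial count so high means epithelial killing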). As to conditions: imaging cell counts, at 1 µM; for red/green cell ratio (normalised): actives lie on both sides, counts scaled to control wells, 1 = unselective.
The nature of assay [12]: sensitizers of A549 cells to miR-34 induction, primary screen, imaging, A549 dox-inducible miR-34, nuclei and caspase counts (AID 1347080;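 active = compounds whose cell count with miR-34 switched on is under 0.7 times the count with it off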). As to conditions: A549 miR-34 inducible, Hoechst nuclei count, 48 h.
Assay [13] is described as follows: survival rescue of mitochondrial mutant cells in low glucose, primary screen, MELAS cybrids, Rieske KO mouse fibroblasts, CellTiter-Glo (AID 1508586;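 active = mean z-score across replicates of 1.96 or higher in either the MELAS or the Rieske mutant cell line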;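 also: z relative to plate mean and SD of compound and empty wells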). In general terms: ATP-based viability assays read luminescence as a measure of living cells.
The target of assay [14] is Mitogen-activated protein kinase 7 (Homo sapiens) (UniProt Q13164). Nature of the assay: ERK5 transactivation activators in reporter cells, primary screen, cell-based, HTS (AID 1508626;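 active = luciferase signal above three times the same-plate solvent-only control wells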;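 also: luciferase driven by Gal4-ERK5 fusion binding five Gal4 sites before minimal TATA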). As to conditions: HeLa Gal4-ERK5 transactivation, 18 h, at 5 µM, stronger effect = higher value.
Assay [15] can be described thus: circadian clock period modulators, cell-based, LOPAC library, luminescence reporter (AID 2774).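 Also: values are relative to mean of DMSO wells on each plate.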 As to conditions: circadian reporter cells, at 7 µM, actives lie on both sides.
Assay [16] has as its system Hepatitis C virus NS3 helicase. Nature of the assay: HCV NS3 helicase inhibitors, primary screen, biochemical, fluorescence polarization, LOPAC1280 library (AID 687035; in the data active = inhibition above about 37%). Conditions: Purified HCV NS3 helicase, Cy5-dT15 ssDNA binding fluorescence polarization; stronger effect = higher value; concentration not given here. For orientation: Fluorescence polarisation rises when a labelled molecule tumbles more slowly, as on binding a larger partner.

Assay [17] is described as follows: phospholipid biosynthesis inhibitors in animal cells, primary screen, cell-based, LOPAC library, screen 4 (AID 1347384). As to conditions: phospholipid biosynthesis inhibition screen, at 10 µM.
Assay [18] can be described thus: viability rescue of complex I mutant cybrids, primary screen, cell-based, galactose medium, ATP luminescence (AID 1645843;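 active = z-score of at least 1.8 in each of two replicates, scored against plate mean and spread of sample wells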;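 also: positive z means more ATP and so rescue of galactose-driven cybrid death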). As to conditions: complex I mutant cybrid cells, 72 h, stronger effect = higher value.
Assay [19] addresses NAD(+) hydrolase SARM1 (Homo sapiens) (UniProt Q6SZW1). Nature of the assay: SARM1 TIR NADase inhibitors, cell lysate, NAD-Glo luminescence (AID 1508614;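 active = compound whose remaining NAD level is above about 45 nM, limit read from the data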;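 also: higher remaining NAD means stronger inhibition of SARM1 NADase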). As to conditions: SAM-TIR HEK293T lysate NADase, at 1 µM, stronger effect = higher value.
A short description of assay [20]: hESC survival regulators, cell-based (AID 493140).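 Also: cells exposed to compounds for four days before counting.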 Conditions: human embryonic stem cell survival screen; stronger effect = higher value.
Setting [21] is: measured here: epithelial PC-3E GFP cell survival.
The mark [22] stands for this setting: measured here: mesenchymal TEM4-18 mCherry cell survival.
Where [23] appears, read: stronger effect = lower value, cell number ratio, induced over uninduced.
[24] abbreviates: measured here: relative caspase fold change +Dox/-Dox.
The mark [25] stands for this setting: measured here: total cells with miR-34 induction, stronger effect = lower value.
The mark [26] stands for this setting: measured here: total cells without miR-34 induction.
The mark [27] stands for this setting: MELAS cybrid survival, CellTiter-Glo 48 h, stronger effect = higher value.
[28] abbreviates: Rieske KO mouse fibroblast survival, CellTiter-Glo 72 h.

6-phosphogluconate dehydrogenase, decarboxylating (Homo sapiens), sequence (P52209 whole entry, looked up): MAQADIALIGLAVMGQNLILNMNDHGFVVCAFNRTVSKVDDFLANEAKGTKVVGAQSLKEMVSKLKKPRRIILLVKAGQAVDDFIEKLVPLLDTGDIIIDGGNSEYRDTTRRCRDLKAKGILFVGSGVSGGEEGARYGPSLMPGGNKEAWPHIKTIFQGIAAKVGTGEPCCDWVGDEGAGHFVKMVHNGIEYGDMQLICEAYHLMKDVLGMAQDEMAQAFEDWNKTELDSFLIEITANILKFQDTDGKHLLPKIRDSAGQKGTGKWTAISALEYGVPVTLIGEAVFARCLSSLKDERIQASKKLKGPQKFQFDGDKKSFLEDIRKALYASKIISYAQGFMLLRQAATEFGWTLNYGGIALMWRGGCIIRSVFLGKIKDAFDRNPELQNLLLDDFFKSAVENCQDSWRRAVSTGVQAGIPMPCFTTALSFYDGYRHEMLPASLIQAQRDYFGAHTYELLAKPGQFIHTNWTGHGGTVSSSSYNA
Mitogen-activated protein kinase 7 (Homo sapiens), sequence (Q13164 whole entry, looked up, the tested form may be a part): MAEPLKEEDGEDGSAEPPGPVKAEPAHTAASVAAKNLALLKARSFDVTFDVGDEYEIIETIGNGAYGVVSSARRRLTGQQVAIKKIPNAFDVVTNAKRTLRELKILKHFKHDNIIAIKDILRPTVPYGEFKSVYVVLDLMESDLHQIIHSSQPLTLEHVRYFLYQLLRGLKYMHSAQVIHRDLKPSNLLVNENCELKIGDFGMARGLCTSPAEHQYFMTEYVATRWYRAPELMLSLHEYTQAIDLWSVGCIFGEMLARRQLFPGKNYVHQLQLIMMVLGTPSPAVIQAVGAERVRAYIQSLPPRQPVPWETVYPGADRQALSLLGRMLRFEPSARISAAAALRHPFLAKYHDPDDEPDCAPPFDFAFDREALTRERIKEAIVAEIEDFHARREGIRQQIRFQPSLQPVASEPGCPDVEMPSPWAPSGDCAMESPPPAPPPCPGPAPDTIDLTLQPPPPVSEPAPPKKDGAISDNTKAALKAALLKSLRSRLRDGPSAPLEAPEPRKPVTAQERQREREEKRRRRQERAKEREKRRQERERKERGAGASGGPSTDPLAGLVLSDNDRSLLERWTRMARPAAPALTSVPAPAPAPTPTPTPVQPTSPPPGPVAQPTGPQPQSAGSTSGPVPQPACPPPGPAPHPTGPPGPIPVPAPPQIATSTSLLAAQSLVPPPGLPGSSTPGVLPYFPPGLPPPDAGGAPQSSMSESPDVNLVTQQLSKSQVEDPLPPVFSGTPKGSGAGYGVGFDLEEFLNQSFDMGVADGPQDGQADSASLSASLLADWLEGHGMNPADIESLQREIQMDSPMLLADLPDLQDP
NAD(+) hydrolase SARM1 (Homo sapiens), sequence (Q6SZW1 whole entry, looked up): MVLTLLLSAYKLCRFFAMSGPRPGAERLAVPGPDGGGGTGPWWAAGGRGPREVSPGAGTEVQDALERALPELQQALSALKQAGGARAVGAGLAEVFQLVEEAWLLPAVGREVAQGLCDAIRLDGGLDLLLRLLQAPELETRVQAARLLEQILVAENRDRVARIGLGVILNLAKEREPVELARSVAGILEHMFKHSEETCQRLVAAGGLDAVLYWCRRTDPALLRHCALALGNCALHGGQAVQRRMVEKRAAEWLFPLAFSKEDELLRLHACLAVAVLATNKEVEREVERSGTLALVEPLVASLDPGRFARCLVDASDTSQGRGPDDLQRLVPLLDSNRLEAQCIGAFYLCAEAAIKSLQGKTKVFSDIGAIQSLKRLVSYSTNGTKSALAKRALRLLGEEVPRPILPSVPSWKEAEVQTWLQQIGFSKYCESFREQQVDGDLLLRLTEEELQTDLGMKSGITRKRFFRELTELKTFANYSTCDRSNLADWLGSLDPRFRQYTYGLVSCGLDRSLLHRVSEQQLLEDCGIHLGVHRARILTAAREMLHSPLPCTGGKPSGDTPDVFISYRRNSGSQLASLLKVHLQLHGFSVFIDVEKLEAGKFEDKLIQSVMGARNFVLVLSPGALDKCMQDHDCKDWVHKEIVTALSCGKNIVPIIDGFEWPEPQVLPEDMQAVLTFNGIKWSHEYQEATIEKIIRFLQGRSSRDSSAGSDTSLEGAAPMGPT

Take `C[N+](C)(C)CC(O)CC(=O)O` (stereo unspecified): the inhibition in [1] is 0.15%; in [10] it was -11.2% (inactive). Also, the score in assay [2] came out at 1.34. The rescue above control in [3] was -5.96. The cytochrome c release ratio in [4] came out at 0.99. The inhibition of aggregation in assay [5] worked out at 88.8%. Moreover, the glutamate uptake change in assay [6] was -5.62%. In addition, the inclusion score in [7] was 2. Besides, the aggregation suppression score in [8] was 1.39. Moreover, the parasite load remaining in [9] was 33.4% (inactive). In assay [9], this compound had a viability of 63.9%. Also, the red/green cell ratio (normalised) in [11] is 0.84 (inactive). In addition, the normalised cell number in assay [11] (setting [21]) came out at 0.96; in [11] (setting [22]) it was 0.81. Further, the results for the fold change in assay [12] (setting [23]) and in assay [12] (setting [24]) were 0.835 (inactive) and 0.677, respectively. Moreover, the cell count in assay [12] (setting [25]) amounted to 6370; in assay [12] (setting [26]), 7640. The z-score in assay [13] (setting [27]) was -0.35 (inactive); in assay [13] (setting [28]), -0.217. The luciferase signal in [14] is 24 AU (inactive).

For the compound `NC(N)=NC(=O)c1nc(Cl)c(N2CCCCCC2)nc1N`, the period change in [15] is 0.165 h (inactive). Moreover, the results for the inhibition in assay [16] and in assay [10] were -5% (inactive) and 12.2% (inactive), respectively. Further, in assay [11], the red/green cell ratio (normalised) is 0.8 (inactive). For the same compound, the normalised cell number is 1.26 in assay [11] (setting [21]) and 1.01 in assay [11] (setting [22]). In addition, the fold change was 1.18 (inactive) in [12] (setting [23]) and 1.04 in assay [12] (setting [24]). In addition, the cell count in assay [12] (setting [25]) was 4710; in [12] (setting [26]), 3990. Moreover, the call in assay [17] was inactive. The z-score in assay [18] is -1.46 (inactive).

Consider `NCCCCN`, for which the inhibition in [1] was -6.18%; in [16], -3% (inactive); in assay [10], -11.8% (inactive). Further, the score in assay [2] stood at 1.21. The same compound displayed a rescue above control in assay [3] of 9.16. Besides, in assay [4], the cytochrome c release ratio was 0.9. In assay [5], the inhibition of aggregation stood at 70.6%. Besides, the glutamate uptake change in [6] was determined as 0.99%. The compound also showed an inclusion score in assay [7] of 2. The aggregation suppression score in assay [8] was determined as 1.37. Further, the period change in [15] is 0.01 h (inactive). Also, the red/green cell ratio (normalised) in assay [11] is 1.04 (inactive). Further, the normalised cell number worked out at 0.98 in [11] (setting [21]) and 1.02 in [11] (setting [22]). The fold change in assay [12] (setting [23]) is 1.02 (inactive); in [12] (setting [24]), 1.7. Also, the cell count in assay [12] (setting [25]) worked out at 9820; in assay [12] (setting [26]), 9630. For the same compound, the call in assay [17] was inactive. In addition, the luciferase signal in assay [14] is 44 AU (inactive). In assay [18], the z-score was 0.975 (inactive).

For the compound `C1N2CN3CN1CN(C2)C3`, the inhibition was 10.1% in assay [1] and 6.67% (inactive) in assay [10]. For the same compound, the score in [2] came to 0.91. Further, in assay [3], the rescue above control was -6.88. In assay [4], the cytochrome c release ratio is 1.01. In assay [5], the inhibition of aggregation was found to be 27.8%. The glutamate uptake change in assay [6] was -31.9%. In assay [7], this compound came in with an inclusion score of 2. The same compound had an aggregation suppression score in assay [8] of 0.744. In assay [9], the parasite load remaining is 80.4% (inactive) and 31.8% (inactive). Moreover, the viability in assay [9] was 76.7% and 89.4%. Moreover, the red/green cell ratio (normalised) in assay [11] was 1 (inactive). Further, the normalised cell number in [11] (setting [21]) and in assay [11] (setting [22]) was 1.13 throughout. The fold change in assay [12] (setting [23]) was 0.9 (inactive) and 0.915 (inactive); in assay [12] (setting [24]) it was 0.914 and 0.53. Further, the cell count in assay [12] (setting [25]) is 8000 and 12000; in assay [12] (setting [26]), 8890 and 13100. In addition, the z-score in assay [13] (setting [27]) is -0.156 (inactive) and 0.632 (inactive); in [13] (setting [28]), -0.286 and -0.336. The remaining NAD in assay [19] was 10 nM (inactive). Also, the luciferase signal in assay [14] is 64 AU (inactive).

In the case of `CC(=O)Oc1ccccc1C(=O)Oc1ccccc1C(=O)O`, in assay [20], the survival was 16.8 (inactive). In addition, the parasite load remaining in assay [9] was 36.8% (inactive) and 92.5% (inactive). In addition, the viability in [9] was 53.8% and 90.5%. In addition, the inhibition in assay [10] was 14.2% (inactive). The red/green cell ratio (normalised) in [11] is 1.07 (inactive). In addition, the normalised cell number was 0.97 in [11] (setting [21]) and 1.04 in [11] (setting [22]). Further, the fold change in assay [12] (setting [23]) is 0.938 (inactive); in assay [12] (setting [24]) it was 0.828. Also, the cell count in [12] (setting [25]) was 8700; in assay [12] (setting [26]), 9270. For the same compound, the z-score was -0.224 (inactive) in [13] (setting [27]) and 0.071 in assay [13] (setting [28]). In [14], the luciferase signal was 48 AU (inactive).

As to `Cn1c(=O)c2[nH]c(C3CCCC3)nc2n(C)c1=O`, the inhibition was 24.6% in assay [1], -1% (inactive) in assay [16] and -7.2% (inactive) in [10]. Further, the score in assay [2] came out at 1.3. The compound also yielded a rescue above control in assay [3] of 12.7. For the same compound, the cytochrome c release ratio in assay [4] is 0.91. The inhibition of aggregation in [5] is -13.7%. Besides, the glutamate uptake change in assay [6] was 10.7%. Also, the inclusion score in assay [7] amounted to 1.5. In addition, the aggregation suppression score in assay [8] came to 1.14. Besides, the period change in [15] was 0.02 h (inactive). Moreover, the red/green cell ratio (normalised) in [11] is 0.82 (inactive). The figures for the normalised cell number in assay [11] (setting [21]) and in [11] (setting [22]) were 1.23 and 1.01, respectively. Also, the fold change is 0.947 (inactive) in assay [12] (setting [23]) and 1.51 in [12] (setting [24]). Moreover, the cell count was determined as 9200 in assay [12] (setting [25]) and 9710 in assay [12] (setting [26]). In assay [17], the compound was classed as inactive. Also, the luciferase signal in [14] was 44 AU (inactive). For the same compound, the z-score in assay [18] is 0.92 (inactive).

What is called inhibition is the relative decrease from the control value, in per cent. In general, viability refers to a per cent measure of how many cells are alive, often set against a control.
